Cell viability data for 40 molecules are collected here from the supplement of paper PMC3898565.

One may read the cell viability as a read-out of living cells in per cent, often relative to untreated cells.

Counter-ions that a name gives are not always drawn. ± gives the uncertainty stated by the source.
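Also: viable cell number estimated from Alamar Blue fluorescence read at 560/90, part of a single-dose primary screen of an FDA-approved drug library.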

This assay deals with U87. Nature of the assay: cell viability relative to vehicle control; higher = less growth inhibition (less active). Particulars: 10 µM; 72 h.
As to `CCCCc1oc2ccccc2c1C(=O)c1cc(I)c(OCCN(CC)CC)c(I)c1` [Amiodarone], the cell viability was 105 ± 1.1%.

On to `O=C1[C@H]2CCCC[C@H]2C(=O)N1CCCCN1CCN(c2nsc3ccccc23)CC1`, for which the cell viability worked out at 102 ± 2.2%.

Regarding `OCCN1C[C@H](O)[C@@H](O)[C@H](O)[C@H]1CO`, the cell viability worked out at 123 ± 2.4%.

`COC(=O)CCc1ccc(OCC(O)CNC(C)C)cc1` (stereo not given): the cell viability is 128 ± 3%.

Take `CCOC(=O)C1=C(C)NC(C)=C(C(=O)OCC)C1c1ccccc1/C=C/C(=O)OC(C)(C)C`: the cell viability came to 98.85 ± 0.96%.

For `NC(=O)c1cccnc1`, the cell viability turned out to be 104.5 ± 1%.

For the molecule `O=c1n(CCCN2CCN(c3cccc(Cl)c3)CC2)nc2ccccn12`, the cell viability was determined as 101 ± 1.3%.

As to `CN(C)[C@@H]1C(O)=C(C(=O)NCN2CCCC2)C(=O)[C@@]2(O)C(O)=C3C(=O)c4c(O)cccc4[C@@](C)(O)[C@H]3C[C@@H]12`, the cell viability came to 107 ± 2.1%.

Consider `COc1cc(OC)c(C(=O)CCCN2CCCC2)c(OC)c1` [Buflomedil HCl], for which the cell viability came out at 105 ± 2.7%.

On to `CC[C@@H]1C(=O)OC[C@@H]1Cc1cncn1C`, for which the cell viability is 101 ± 0.86%.

For the molecule `O=C1CN2Cc3c(ccc(Cl)c3Cl)N=C2N1`, the cell viability came to 103 ± 2.1%.

For the molecule `O=c1ncc(F)c[nH]1` [5-fluoro-2-pyrimidone], the cell viability worked out at 106.8 ± 0.67%.

In the case of `Oc1ccc(/C=C/c2cc(O)cc(O)c2)cc1` [resveratrol], the cell viability amounted to 100.5 ± 0.97%.

`COc1cc2nc(N(C)CCCNC(=O)C3CCCO3)nc(N)c2cc1OC` (stereo not given): the cell viability is 101 ± 1.4%.

`COc1ccc(C(=O)NCc2ccc(OCCN(C)C)cc2)cc1OC`: the cell viability came out at 95.8 ± 3.2%.

`C=C1/C(=C\C=C2/CCC[C@]3(C)[C@@H]([C@H](C)CCCC(C)(C)O)CC[C@@H]23)C[C@@H](O)C[C@@H]1O`: the cell viability amounted to 105 ± 2.2%.

On to `O=C1Nc2ccccc2/C1=C1/Nc2ccccc2C1=O` [indirubin], for which the cell viability is 99.6 ± 1.4%.

Consider `N#Cc1ccc(C(c2ccc(C#N)cc2)n2cncn2)cc1`, for which the cell viability stood at 103 ± 1.3%.

`N[C@@H]1CONC1=O`: the cell viability was found to be 96.3 ± 5%.

`Fc1ccc([C@@H]2CCNC[C@H]2COc2ccc3c(c2)OCO3)cc1` [Paroxetine]: the cell viability amounted to 101 ± 1.2%.

As to `C[C@]12CCC(=O)C=C1CC[C@@H]1[C@@H]2CC[C@@]2(C)[C@H]1CC[C@]2(O)C(=O)CO`, the cell viability came to 103.8 ± 0.18%.

Take `CC[C@H]1OC(=O)[C@H](C)[C@@H](O[C@H]2C[C@@](C)(OC)[C@@H](O)[C@H](C)O2)[C@H](C)[C@@H](O[C@@H]2O[C@H](C)C[C@H](N(C)C)[C@H]2O)[C@](C)(OC)C[C@@H](C)C(=O)[C@H](C)[C@@H](O)[C@]1(C)O`: the cell viability is 107 ± 1.2%.

As for `O=C(CCCN1CC=C(n2c(=O)[nH]c3ccccc32)CC1)c1ccc(F)cc1`, the cell viability was found to be 106 ± 1.7%.

On to `O=C(O)C[C@H](O)C[C@H](O)/C=C/c1c(C2CC2)nc2ccccc2c1-c1ccc(F)cc1`, for which the cell viability was found to be 28.6 ± 3.1%.

In the case of `C/C=C1\[C@H]2C=C(C)C[C@]1(N)c1ccc(=O)[nH]c1C2`, the cell viability was found to be 106.5 ± 0.73%.

Regarding `COc1cc(C)nc(-n2nc(C)cc2OC)n1`, the cell viability is 104 ± 1.9%.

In the case of `COc1ccc(-c2oc3c(CC=C(C)C)c(O[C@@H]4O[C@H](CO)[C@@H](O)[C@H](O)[C@H]4O)cc(O)c3c(=O)c2O[C@@H]2O[C@@H](C)[C@H](O)[C@@H](O)[C@H]2O)cc1`, the cell viability was 105 ± 1.9%.

For `Cc1[nH]c(=O)c(C#N)cc1-c1ccncc1`, the cell viability is 109 ± 2.6%.

For `CCC1=C(C)CN(C(=O)NCCc2ccc(S(=O)(=O)NC(=O)N[C@H]3CC[C@H](C)CC3)cc2)C1=O`, the cell viability was determined as 105 ± 2.2%.

As for `C[C@]12CC[C@@H]3c4ccc(OS(=O)(=O)O)cc4CC[C@H]3[C@@H]1CCC2=O`, the cell viability amounted to 110.8 ± 0.43%.

In the case of `CC[C@]1(O)C[C@H]2CN(CCc3c([nH]c4ccccc34)[C@@](C(=O)OC)(c3cc4c(cc3OC)N(C=O)[C@H]3[C@@](O)(C(=O)OC)[C@H](OC(C)=O)[C@]5(CC)C=CCN6CC[C@]43[C@@H]65)C2)C1`, the cell viability worked out at 25.9 ± 3.1%.

With `C#C[C@]1(O)CC[C@H]2[C@@H]3CCc4cc(OC)ccc4[C@H]3CC[C@@]21C`, the cell viability amounted to 102.9 ± 0.33%.

`O=C1c2cccc3c2[C@H](CCC3)CN1[C@@H]1CN2CCC1CC2`: the cell viability came out at 84.3 ± 1.7%.

For `OCc1cccnc1`, the cell viability came out at 108 ± 1.5%.

On to `CN(C)CCc1c[nH]c2ccc(Cn3cncn3)cc12`, for which the cell viability stood at 101 ± 4.5%.

As for `C[C@]12C[C@H](O)[C@H]3[C@@H](CCC4=CC(=O)CC[C@@]43C)[C@@H]1CC[C@@H]2C(=O)CO`, the cell viability amounted to 105 ± 1.5%.

Turning to `CS(=O)(=O)c1ccc(C2=C(c3ccccc3)C(=O)OC2)cc1`, the cell viability came to 107.7 ± 0.87%.

For the molecule `OCc1cc(C(O)CNCCCCCCOCCCCc2ccccc2)ccc1O` (stereo not given) [Salmeterol], the cell viability was found to be 106 ± 1.1%.

For the molecule `O=c1c(-c2ccccc2)c1-c1ccccc1` [diphenylcyclopropenone], the cell viability stood at 77.4 ± 6.9%.

Consider `CC(C(=O)O)c1ccc(-c2ccccc2)c(F)c1` (stereo not given) [Flurbiprofen], for which the cell viability is 105 ± 12%.
